Source: PubChem BioAssay
This is a sample that favours compounds with a hit; in the whole collection about 0.78% have one here.
JMJD2C inh: inhibitors of GASC-1 histone demethylase, primary screen, biochemical, fluorescence, DELFIA europium | Lysine-specific demethylase 4C (Homo sapiens), Q9H3R0 | GST-JMJD2C(1-420) H3K9me3 demethylation | inhibition, % at 2.35 µM | 330,000 compounds, 0.069% hits;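 active = more than half of a compound's replicate wells show inhibition beyond 50%, single wells judged on their own value; inconclusive = some, but no more than half, of replicates pass 50% inhibition; inactive = no replicate passes 50% inhibition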;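 also: signal counts dimethyl H3K9 product captured on neutravidin plate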
Target sequence (Q9H3R0 1-420 limits assumed): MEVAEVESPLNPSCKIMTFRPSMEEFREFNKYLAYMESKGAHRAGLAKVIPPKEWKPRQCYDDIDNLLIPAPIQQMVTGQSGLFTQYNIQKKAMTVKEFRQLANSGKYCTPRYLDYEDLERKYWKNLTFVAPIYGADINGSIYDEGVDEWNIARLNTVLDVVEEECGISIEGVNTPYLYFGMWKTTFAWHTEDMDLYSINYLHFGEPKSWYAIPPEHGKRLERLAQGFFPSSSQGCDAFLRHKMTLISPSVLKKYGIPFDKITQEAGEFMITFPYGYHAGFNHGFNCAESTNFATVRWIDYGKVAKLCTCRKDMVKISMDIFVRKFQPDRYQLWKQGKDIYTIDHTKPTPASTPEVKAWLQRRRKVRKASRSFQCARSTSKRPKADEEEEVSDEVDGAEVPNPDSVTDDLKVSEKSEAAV
PKA-R2B activ: activators of PKA-R2B holoenzyme, primary screen, biochemical, fluorescence polarization, Cy5-IP20, human; PKA-R2B holoenzyme dissociation; R2B truncated from residue 108, S112A mutant; 0% DMSO only, 100% 113 µM cGMP; activation, % at 11.4 µM; 340,000 compounds, 0.079% hits;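 active = activation above a cutoff set at the mean over all compounds plus 3 SD, cut at about 18% in these data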;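 also: higher means more holoenzyme dissociation and a rise in polarization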
V-ATPase pHluor: regulators of yeast V-ATPase proton pumping, primary screen, pHLuorin cytosolic pH fluorescence. response, % at 10 µM. S. cerevisiae. 350,000 compounds, 0.37% hits; in the data active = response mostly above about 7.3%, no sharp cut-off; inactive = mostly below about 5.4%; also: actives read high
Yeast superoxide: reduction of superoxide in aged yeast, primary screen, HTS; S. cerevisiae aged cells, superoxide DHE fluorescence; active compounds read low; superoxide response (% of plate mean), % at 10 µM; 330,000 compounds, 0.18% hits;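 active = superoxide response under a set limit, about three screen SD below normal, cut at about 65% in these data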;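 also: yeast aged for seven days with compound at 30 °C before DHE staining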
PolyA inhibitor: polyadenylation inhibitors in yeast reporter cells, primary screen, luminescence, S. cerevisiae; AID 1875, 2009; activity score, % at 12 µM; 300,000 compounds, 0.02% hits; S. cerevisiae SKY197-pL101 polyadenylation reporter, beta-gal luminescence; efflux-impaired pdr1/pdr3 knockout yeast; score 100 = 6 SD above DMSO;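 active = lowest replicate activity score at least 50, where 100 means six control SD above control mean; inconclusive = lowest score under 50 but half or more replicates reach 50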;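 also: yeast exposed to compound for 9 h at 30 °C; higher score means more reporter readthrough which indicates perturbed polyadenylation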
PKA-R1A act: activators of PKA-R1A holoenzyme, primary screen, biochemical, fluorescence polarization, Cy5-IP20, bovine R1A, mouse PKAc | cAMP-dependent protein kinase type I-alpha regulatory subunit (Bos taurus) + … | PKA-R1A dissociation; scaled: DMSO 0%, 113 µM cGMP 100% | activation, % at 11.4 µM | 340,000 compounds, 0.083% hits;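 active = percent activation above the mean of all tested compounds plus 3 SD, cut at about 19% in these data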;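 also: higher means more PKAc released from R1A so a rise in polarization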
VATPase regulator: yeast V-ATPase proton pumping modulators, confirmation, S. cerevisiae, pH-sensitive GFP, second cherry-pick; S. cerevisiae pHLuorin cytosolic pH, V-ATPase proton transport; 980 compounds, 2% hits; shares compounds with V-ATPase pHluor; AID 602197, 2012; response, % at 10 µM; in the data active = response above about 24%
Of the large screens only hits and unclear results are named; the others gave an inactive call (follow-up assays come after a bar, where shown).

COc1ccc(C2(C)NC(=O)N(CC(=O)NCc3ccccc3)C2=O)cc1OC (stereo not given)	none
CCC(C)[C@H](NS(=O)(=O)c1ccc(C)cc1)C(=O)N1CCC(C(=O)N2CCC(C(=O)OC)CC2)CC1 (stereo not given in full)	JMJD2C inh inconclusive
CCn1cc(C(=O)NCc2ccco2)c(=O)c2ccc(C)nc21	V-ATPase pHluor 6.7 | VATPase regulator inactive
CN(C)c1nc2ccccc2n(C)c1=O	none
CC(C)c1ccc(NC(=O)NCc2cccnc2)cc1	none
COc1ccc(N(CC(=O)NCCC2=CCCCC2)S(=O)(=O)c2ccccc2)cc1OC	V-ATPase pHluor 14 | VATPase regulator inactive
O=C1CN(C(=O)CSc2nc3ccccc3c(=O)n2CC2CCCO2)c2ccccc2N1 (stereo not given)	V-ATPase pHluor 11 | VATPase regulator inactive
CCOc1ccc(CNC(=O)Nc2ccccc2)cc1	none
CC(=O)c1ccc(N2CCN(C(=O)Nc3cccc(F)c3)CC2)cc1	none
CCOC(=O)CCC(=O)Nc1ccccc1C(N)=O	V-ATPase pHluor 7.7 | VATPase regulator inactive
CCCCN(Cc1cc2cc(OC)ccc2[nH]c1=O)C(=O)c1ccccn1	none
COc1ccccc1CCNC(=O)C1CCC(=O)N(Cc2ccccc2OC)C1 (stereo not given)	none
COc1ccc(OCc2nn3c(-c4ccccn4)nnc3s2)cc1	V-ATPase pHluor 9.5 | VATPase regulator inactive
Cc1cc2c(cc(C(=O)N3CCC(C(=O)N4CCCC4)CC3)n2Cc2c(F)cccc2Cl)o1	V-ATPase pHluor 10 | VATPase regulator inactive
COc1cc(NC(=S)NC(=O)c2ccccc2F)ccc1NC(=O)c1ccco1	V-ATPase pHluor 54 | VATPase regulator inactive
Cc1ccc(NC(=O)COc2cccnc2[N+](=O)[O-])cc1S(=O)(=O)N1CCCCC1	V-ATPase pHluor 57 | VATPase regulator inactive
COc1ccc(S(=O)(=O)N(CC(=O)N2CCN(C)CC2)c2ccc(C)cc2)cc1OC	V-ATPase pHluor 12 | VATPase regulator inactive
Cc1cc(=O)[nH]c(SCC(=O)NN(c2ccccc2)c2ccccc2)n1	none
C1CCCN(c2nc3nonc3nc2N2CCCCCC2)CC1	none
O=C(c1ccc([N+](=O)[O-])o1)N1CCN(c2nc3c(Cl)cccc3s2)CC1	V-ATPase pHluor 10.0 | VATPase regulator 22.9
CCOC(=O)Cn1c(=O)c(-c2cc(Br)ccc2N)nc2ccccc21	V-ATPase pHluor 31.2 | VATPase regulator inactive
Cc1ccc2sc(N3CCN(C(=O)c4ccc([N+](=O)[O-])o4)CC3)nc2c1C	none
Cc1ccc(-c2cc(C(=O)N/N=C/c3c(C)nn(C)c3C)c3ccccc3n2)cc1C	V-ATPase pHluor 12 | VATPase regulator inactive
COc1cccc(C(N)=O)c1	V-ATPase pHluor 11 | VATPase regulator inactive
CCn1c(SCC(=O)NCCc2ccccc2)nnc1-c1cccs1	none
COc1cc(/C=N/NC2=NC(C)(C)Cc3ccccc32)cc(OC)c1OC	V-ATPase pHluor 8.2 | VATPase regulator inactive
Cc1nc2c(=O)oc3ccccc3c2n1-c1ccccc1	none
CCOc1ccc(Cl)cc1S(=O)(=O)N1CCC(C(=O)NCc2cccnc2)CC1	none
CCn1nnc(NC(=O)c2ccc(-c3ccc(Cl)cc3)o2)n1	V-ATPase pHluor 7.1 | VATPase regulator inactive
O=C(CNC(=O)c1ccccc1Br)Nc1cccc(S(=O)(=O)Nc2ccccc2Cl)c1	none (no result: JMJD2C inh, Yeast superoxide, PolyA inhibitor)
COc1ccc(NC(=O)N2CC(C)OC(C)C2)cc1OC (stereo not given)	none
CCCC(O)(c1ccc(Cl)cc1)C(CN1CCOCC1)c1ccc(Cl)cc1 (stereo not given)	none
Cc1[nH]n(-c2ccccc2)c(=O)c1-c1ccc(Cl)cc1	none
NC(=NC(=O)c1cccc(C(F)(F)F)c1)c1ccc(C(F)(F)F)cn1	none
COc1cccc(NC(=O)c2cncs2)c1	none
CCCCN(Cc1nc2ccccc2c(=O)[nH]1)C(=O)CN1C(=O)NC2(CCCCC2)C1=O	none (no result: PolyA inhibitor)
CC(=O)c1nnn(-c2cccc(C#N)c2)c1C	V-ATPase pHluor 13 | VATPase regulator inactive
Cc1cc(=O)cc(C)n1-c1ccc(Cl)cc1	none | VATPase regulator inactive
CN1OC[C@@H]2CN(C(=O)CCc3ccccc3)[C@H](c3cccc(-c4ccc(C#N)cc4)c3)C[C@@H]21	none (no result: JMJD2C inh, Yeast superoxide, PolyA inhibitor)
CCOc1ccc(CCNC(=O)COC(=O)c2ccc(S(=O)(=O)N3CCCC3)cc2)cc1OCC	none
CC/C(Cc1ccccc1)=N/NC(=O)CNC(=O)c1ccc(Cl)cc1Cl	none (no result: Yeast superoxide)
CCCC(O)(c1ccc(OC)cc1)C(CN1CCOCC1)c1ccc(Cl)cc1 (stereo not given)	V-ATPase pHluor 12 | VATPase regulator inactive
O=S(=O)(NC1=NCCC1)c1ccc(F)cc1F	V-ATPase pHluor 9.1 | VATPase regulator inactive
O=c1[nH]n(-c2ccc(Cl)cc2)c(=O)c(Cl)c1Cl	none | VATPase regulator inactive
C=C(C)C(=O)Nc1ccc2nn(-c3ccccc3O)nc2c1	none (no result: JMJD2C inh, Yeast superoxide, PolyA inhibitor)
CCN1CCN(CC(=O)Nc2ccc3c(c2)OCCO3)C(=O)C1=O	none
Cc1cccc(C)c1NS(=O)(=O)c1cc2c3c(c1)CCN3C(=O)CC2	none
CCN(CC)C(=O)Cn1cc(S(=O)(=O)CC(=O)Nc2cc(OC)ccc2OC)c2ccccc21	none
Cc1cc(=O)[nH]n(CCO)c1=O	V-ATPase pHluor 13 | VATPase regulator inactive
CCc1ccc(-n2c(Cc3ccccc3)n[nH]c2=S)cc1	none
CCOc1cc(C(=O)N/N=C(\C)Cc2ccc(OC)cc2)cc(OCC)c1OCC	none
O=C(CCC1CCN(C(=O)CC2=CCCCC2)CC1)NCc1ccc(F)cc1	V-ATPase pHluor 7.1 (no result: JMJD2C inh, Yeast superoxide, PolyA inhibitor) | VATPase regulator inactive
CCN(CC)C(=O)Cn1cc(C(=O)C(=O)NCCc2c[nH]c3ccccc23)c2ccccc21	none
CCOC(=O)c1ccc(S(=O)(=O)N2CC(=O)Nc3ccccc32)cc1	none
Cc1ccc2c(Cl)c(C(=O)NCC(c3ccco3)N3CCCC3)sc2c1 (stereo not given)	none
O=C1CCC/C(=N\NC(=O)c2ccc(NS(=O)(=O)c3ccc(Br)cc3)cc2)C1	V-ATPase pHluor 14 | VATPase regulator inactive
C[C@H](NC(=O)COc1ccc(Cl)cc1)C(=O)N1CCC2(CC1)NCCc1[nH]cnc12	none
COCCn1c(SCC(=O)NNC(=O)c2ccccc2)nc2ccccc21	V-ATPase pHluor 12 (no result: PolyA inhibitor) | VATPase regulator inactive
